# Source: PubChem (National Center for Advancing Translational Sciences (NCATS))
# Only some compounds are listed: those with a hit (about 15% of all), similar ones and a draw of the others.
# ALOX12 inh: Primary qHTS assay for inhibitors of human arachidonate 12S-lipoxygenase (ALOX12): Round 2; AID 1671190, 2021; Polyunsaturated fatty acid lipoxygenase ALOX12 (Homo sapiens), P18054; hit rate 1.1% among 580,000; purified 12hLO, xylenol orange hydroperoxide absorbance; Potency, µM (doses to about 108 µM), inactives show at the highest dose activity change, negative = inhibition, hits mostly inhibitors
# Target sequence (P18054 whole entry, looked up): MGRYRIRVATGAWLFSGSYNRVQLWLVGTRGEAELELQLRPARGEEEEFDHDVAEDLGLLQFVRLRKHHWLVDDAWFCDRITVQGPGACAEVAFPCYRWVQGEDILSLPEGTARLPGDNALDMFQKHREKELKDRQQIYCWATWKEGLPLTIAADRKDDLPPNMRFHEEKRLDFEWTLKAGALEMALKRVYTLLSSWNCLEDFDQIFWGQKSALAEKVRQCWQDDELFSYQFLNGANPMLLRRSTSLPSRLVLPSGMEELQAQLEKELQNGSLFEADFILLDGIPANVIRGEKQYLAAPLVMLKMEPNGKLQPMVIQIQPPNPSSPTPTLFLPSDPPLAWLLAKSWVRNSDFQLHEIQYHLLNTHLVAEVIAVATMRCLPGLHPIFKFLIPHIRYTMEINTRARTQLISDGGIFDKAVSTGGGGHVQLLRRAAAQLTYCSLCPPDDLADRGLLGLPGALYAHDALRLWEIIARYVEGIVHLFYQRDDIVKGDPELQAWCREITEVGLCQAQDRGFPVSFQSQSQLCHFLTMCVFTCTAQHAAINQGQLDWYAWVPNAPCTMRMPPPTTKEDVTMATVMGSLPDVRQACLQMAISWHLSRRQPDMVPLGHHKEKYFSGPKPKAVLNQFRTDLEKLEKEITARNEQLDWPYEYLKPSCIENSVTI
#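 Hydroperoxide product was detected by ferrous iron/xylenol orange as the 573 to 405 nm absorbance ratio. Arachidonic acid at 40 uM (final) was turned over for 30 min at room temperature by 150 nM human 12hLO, pH 7.0 Hepes buffer, after 15 min compound preincubation.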
# RORgamma inh: qHTS for inhibitors of ROR gamma transcriptional activity; Potency, µM (titrated, usually from 53.6 µM), for inactives: at the top dose activity change, negative = inhibition, hits mostly inhibitors; Nuclear receptor ROR-gamma (Mus musculus), P51450; Drosophila S2 Gal4-RORgamma UAS-luciferase reporter, 20 h; hit rate 5.4% among 310,000; note: nearly all actives have a fitted effect of over 60% in size
#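 Drosophila S2 cells stably expressing Gal4-DBD/mouse RORγ fusion under metallothionein promoter plus UAS-luciferase; compound 1 h, then 700 uM CuSO4 induction for 20 h at ambient temperature; inhibition read as reduced luminescence.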
# ELG1 repair inh: qHTS screen for small molecules that inhibit ELG1-dependent DNA repair in human embryonic kidney (HEK293T) cells expressing luciferase-tagged ELG1 | HEK293T ELG1-luciferase reporter, luminescence, 16 h; DNA damage induced by 5-fluorouridine | Potency, µM (highest dose often 46.1 µM), for the others: at the highest dose activity change, negative = inhibition, hits mostly inhibitors | AID 504467, 2011 | hit rate 2.3% among 330,000; note: nearly all actives have a fitted effect of over 55% in size
#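 Overnight (16 hr) co-exposure of 2,000 cells/well to 5-fluorouridine and compound at 37 °C preceded detection. Luciferase was quantified via ONE-Glo luminescence; loss of signal denotes inhibition.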
# Gal4-VP16 FLuc: VP16 counterscreen qHTS for inhibitors of ROR gamma transcriptional activity | Drosophila S2 Gal4-VP16 UAS-luciferase, luminescence, 20 h | Potency, µM (highest dose often 53.6 µM), for inactives: at the top dose activity, negative = inhibition, usual class: inhibitors | hit rate 3.5% among 310,000 | AID 2546, 2010;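 note: Gal4-VP16 expression switched on by copper sulfate through the metallothionein promoter; nearly all actives have a fitted effect of over 50% in size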
# TDP1 cell CPT: qHTS for Inhibitors of human tyrosyl-DNA phosphodiesterase 1 (TDP1): qHTS in cells in presence of CPT; chicken DT40 Tdp1-/-;hTDP1 cells + 20 nM CPT, ATP luminescence, 48 h; Potency, µM (titrated, usually from 46.2 µM), without a hit: at the top dose activity change, negative = growth inhibition, usual class: inhibitors; hit rate 12% among 420,000; AID 686979, 2013; note: nearly all actives have a fitted effect of over 55% in size
#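 Chicken DT40 Tdp1-/- cells complemented with human TDP1, 400 cells/well, exposed to compounds plus 20 nM camptothecin for at least 48 h at 37 C; viability read as ATP content by CellTiter-Glo luminescence.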
# TDP1 cell noCPT: qHTS for Inhibitors of human tyrosyl-DNA phosphodiesterase 1 (TDP1): qHTS in cells in absence of CPT. DT40 Tdp1-/- hTDP1 cells, no CPT, ATP luminescence, 48 h. Potency, µM (top dose mostly 46.2 µM), without a hit: top-dose activity change, negative = growth inhibition, hits mostly inhibitors. hit rate 15% among 420,000; note: nearly all actives have a fitted effect of over 55% in size
#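 Growth of hTDP1-complemented DT40 Tdp1-knockout cells is measured by ATP luminescence after at least 48 hr compound exposure at 37 °C, with DMSO substituting for the 20 nM CPT used in the parallel screen.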
# Numbers without * were called inactive; ? = inconclusive; · = not tested or not shown; ! = not active in a repeat; [ ] = remark or other dose. Calls come from the whole dose curve; as a rule, active = well fitted curve in the direction sought with a large enough effect; inconclusive = small, poorly fitted or top-dose-only effect, or another doubt; inactive = no such curve, though single readings can be large; an effect the other way counts as inactive or inconclusive. % is set by controls: 0 for no effect and ±100 for the full control effect; potency is the fitted concentration of half-maximal effect.
SMILES,ALOX12 inh,RORgamma inh,ELG1 repair inh,Gal4-VP16 FLuc,TDP1 cell CPT,TDP1 cell noCPT
CN1CCN=C(c2ccccc2)c2cc(Cl)ccc21,·,·,·,·,-87.6%,-86.5%
C[C@]12CC[C@H]3[C@@H](CC[C@]4(O)C[C@@H](O)CC[C@]34C=O)[C@@]1(O)CC[C@@H]2C1=CC(=O)OC1,6.3%,·,?,·,7.31µM*,5.17µM*
O=c1[nH]c2ccccc2n1C1CCN(C(c2ccccc2)c2nnnn2-c2ccc3c(c2)OCCO3)CC1 (stereo unspecified),-25.2%,·,·,·,18.4µM*,18.4µM*
Cc1cc(OC(=O)CCNC(=O)OC(C)(C)C)c2c3c(c(=O)oc2c1)CCC3,16.2%,?,?,?,?,20.6µM*
COc1cc2c(cc1Oc1cccc(N(C)C)c1)NC(=O)C21CCN(CC2CC2)CC1,49.5%[176 µM],·,·,·,·,·
CC1=CC(=O)OC2CC3OC4C[C@@H](C)C5OC6CC7O[C@]8(C)C/C=C\C9OC%10CC%11OC(CC(C)CO)CC(O)[C@]%11(C)OC%10CC9OC8C[C@]7(C)O[C@]6(C)CCC5OC4C[C@]3(C)OC12 (stereo partly specified),-5.4%,19.4%,-8.6%,-0.2%,18.4µM*,20.6µM*
CN(Cc1ccccc1)C[C@H]1CN2CC[C@H]1C[C@@H]2CNC(=O)c1ccc(C(F)(F)F)cc1,-13.3%,·,·,·,·,·
CCc1ccc2c(CN3CC=C(c4ccccc4)CC3)cc(=O)oc2c1,?,-10.1%,17.0%,5.7%,?,16.4µM*
COc1ccc(CN2CCCC(C(=O)c3ccc(Cl)cc3)C2)c(OC)c1 (stereo unspecified),-5.1%,-29.1%,-1.9%,-12.2%,?,18.4µM*
Cc1nn(Cc2ccccc2)c(C)c1C(=O)NCc1ccccc1F,-5.9%,11.3%,-7.4%,-4.5%,-2.6%,-19.8%
CC(CO)NC(=O)C1C=C2c3cccc4[nH]cc(c34)CC2N(C)C1 (stereo unspecified),·,1.6%[10 µM],·,15.5%,·,·
O=C(N/N=C/c1c(O)n(C2CCCCC2)c(=S)[nH]c1=O)c1ccccc1O,?,3.98µM*,?,3.16µM*,?,?
O=C1CN=C(c2ccccc2)c2cc(Br)ccc2N1Cc1cc(=O)n2ccccc2n1,10.8%,13.0%,1.4%,-8.9%,?,?
C[C@H]1C[C@@H](C)C(=O)[C@@H]([C@H](O)CC2CC(=O)NC(=O)C2)C1,18.0%,0.251µM*!,0.517µM*,2.82µM*!,0.184µM*,0.184µM*
COC(=O)C(O)C(O)(CCC(C)C)C(=O)OC1C(OC)=CC23CCCN2CCc2cc4c(cc2C13)OCO4 (stereo unspecified),11.7%,0.126µM*,·,?,·,·
COc1cc(-c2ccc(-[n+]3nc(-c4ccccc4)nn3-c3ccc([N+](=O)[O-])cc3)c(OC)c2)ccc1-[n+]1nc(-c2ccccc2)nn1-c1ccc([N+](=O)[O-])cc1,·,?,·,?,2.66µM*,5.96µM*
CCOC(=O)c1c(-n2c(C)cc(C=C3C(=O)NC(=O)NC3=O)c2C)sc2c1CCCC2,-20.0%,26.4%,-1.8%,-23.7%,?,18.4µM*
CCCCCNc1c(C(=O)OCC)c(=O)[nH]c2ccccc12,0.0%,8.6%,?,2.9%,?,13µM*
COc1ccc(-c2cc([C@H]3CN4CC[C@H]3C[C@@H]4CNC(=O)c3ccc(C)cc3)n(C)n2)cc1,-17.7%,·,·,·,·,·
O=C(CCC1CCCC1)c1c(O)c2ccccc2oc1=O,23.2%,-68.3%,17.9%,?,5.17µM*,4.11µM*
COC1CCC(OC2CC(C3(C)CCC4(CC(O)C(C)C(C(C)/C=C(\C)C(=O)C(C)CC(C)C(=O)O)O4)O3)OC3(OC(C4OC(O)(CO)C(C)CC4C)CC3C)C2C)OC1C (stereo unspecified),40.5%,·,·,·,0.146µM*,0.146µM*
CCOC(=O)C1=C(N)Oc2cc(C)oc(=O)c2C12C(=O)Nc1ccccc12 (stereo unspecified),18.8%,·,·,·,·,·
c1ccc(Nc2cc3c(cn2)CN(CC2CC2)CCN3)cc1,47.2%[176 µM],·,·,·,·,·
Cn1nc(-c2ccco2)cc1[C@H]1CN2CC[C@H]1C[C@@H]2CNC(=O)c1cccs1,38.6%[176 µM],·,·,·,·,·
O=C(c1ccccc1)N1C[C@@H]2C[C@H](C1)c1ccc(C3CCCCC3)c(=O)n1C2,-19.8%[176 µM],·,·,·,·,·
SMILES,ALOX12 inh,RORgamma inh,ELG1 repair inh,Gal4-VP16 FLuc,TDP1 cell CPT,TDP1 cell noCPT
CCCc1c(-c2ccccc2F)ncn1CCc1ccccc1OC,?,·,·,·,3.66µM*,2.59µM*
Cc1ncc2c(n1)C[C@@H]1CC[C@H]2N1C(=O)C1CCCC1,32.9%,·,·,·,·,·
CCc1c(C)nc(N2CCN(CC)CC2)[nH]c1=O,-14.5%,·,·,·,·,·
c1ccc(-c2nn(-c3ccccc3)[n+](-c3ccccc3)n2)cc1,-0.1%,·,·,·,0.581µM*,0.411µM*
CCCCOc1ccc(CNC(=O)c2cc3n(n2)CCCN(Cc2ccc(C)cc2)C3=O)cc1,-0.9%,·,·,·,20.6µM*,13µM*
C=C[C@H]1CN2CC[C@H]1C[C@@H]2CNC(=O)C(N)=O,18.7%[176 µM],·,·,·,·,·
O=c1[nH]c(=O)n(CCC2=CCCCC2)c(O)c1C=NC1CCN(Cc2ccccc2)CC1,148.1%,13.4%,?,2.4%,14.6µM*,16.4µM*
O=C(Nc1ccccc1)C1=C[C@H](c2ccccc2)C[C@H](OCCCCO)O1,-12.8%,·,·,·,16.4µM*,?
O=C(c1ccc2c3c(cccc13)CC2)C1CCCN(CC2CC2)C1 (stereo unspecified),4.7%,?,16.6%,-20.9%,18.4µM*,23.1µM*
CCOP1(=S)Oc2cc3c(cc2C(C(=O)OC)(C(F)(F)F)O1)OCO3 (stereo unspecified),?,4.2%,5.3%,12.1%,13µM*,?
CCN1C(=O)NC(=O)/C(=C\c2cn(CC(=O)O)c3ccccc23)C1=O,·,-22.6%,10.7%,-6.7%,·,·
NC(Cc1ccc(F)cc1)c1ccccc1 (stereo unspecified),33.9%,·,·,·,·,·
